A selection: hits, their analogues and other compounds. The true share with any hit is near 4.3%.
ADAM17 inh = ADAM17 inhibitors, primary screen, biochemical, QFRET | recombinant ADAM17, EDANS/DABCYL FRET peptide cleavage | AID 720648, 2013 | actives 0.83% (n = 370,000) | inhibition, % at 6.95 µM;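 active = inhibition above the mean of compounds lying between control limits plus 3 SD, set per campaign, cut at about 8.5% in these data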;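 note: 0% = DMSO-only wells as the low control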
FAS TE block = FAS thioesterase domain inhibitors, primary screen, biochemical, fluorescence intensity, uHTS; actives 0.67% (n = 360,000); recombinant FAS-TE, OMFH fluorogenic substrate, fluorescence endpoint; inhibition, % at 15 µM; Fatty acid synthase (Homo sapiens), P49327;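 active = compounds whose normalised, plate-corrected inhibition of enzyme fluorescence in the single-dose primary screen is 50% or more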;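 note: 0% = DMSO with enzyme and 100% = substrate without enzyme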
sPLA2-III inh = human group III sPLA2 inhibitors, primary screen, biochemical, QFRET, BODIPY PC-A2 liposome substrate; Group 3 secretory phospholipase A2 (Homo sapiens), Q9NZ20; QFRET BODIPY PC-A2 liposome hydrolysis, fluorescence; inhibition, % at 12.2 µM; actives 0.56% (n = 370,000); AID 743126, 2013;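 active = inhibition above mean plus 3 SD of compounds lying within the high and low control bounds, cut at about 19% in these data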;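 note: 0% = median of test compound wells and 100% = no enzyme DMSO wells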
ADAM10 inh = human ADAM10 inhibitors, primary screen, biochemical, QFRET, HTS; inhibition, % at 7 µM; actives 0.62% (n = 370,000); recombinant ADAM10, EDANS/DABCYL FRET peptide cleavage, 3 h;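 active = inhibition above a per-campaign cutoff equal to the mean of compounds falling between control-based bounds plus 3 SD, cut at about 20% in these data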;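 note: 0% = DMSO wells while the 100% control is not disclosed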
GRIN3A LBD mod = binders of NR3A ligand-binding domain, primary screen, biophysical, differential scanning fluorimetry, uHTS; Glutamate receptor ionotropic, NMDA 3A (GRIN3A) ligand-binding domain; Tm shift relative to glycine control, % at 25 µM; AID 1259313, 2017; NR3A LBD differential scanning fluorimetry, Tm shift; 0% = protein alone, 100% = glycine-bound protein; actives 2.5% (n = 340,000);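 active = melting temperature shift of at least 10% of the positive control shift, at one fixed dose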
Starred values were filed as active, the others as inactive; i = inactive; / = not tested or not shown.

SMILES | ADAM17 inh | FAS TE block | sPLA2-III inh | ADAM10 inh | GRIN3A LBD mod
COc1cccc(C(=O)Nc2ccc(-c3nc4ccccc4o3)c(O)c2)c1 | -132 | 18 | 2 | -470 | 34*
O=S(=O)(c1ccccc1)N1CCCc2nc(-c3ccccc3)ccc21 | 0 | / | -4 | 5 | /
CC(=O)NC1C(=O)N(CCN2CCOCC2)c2ccc(Br)cc21 (configuration not stated) | -2 | 0 | -4 | -6 | 18*
CC1Cc2ccccc2N1C(=O)CSc1nnc2c(n1)[nH]c1ccccc12 (configuration not stated) | -1 | 10 | -5 | -1 | 22*
COC(=O)[C@H](C(C)C)N1Cc2nnn(Cc3ccccc3)c2-c2cc(F)ccc2S1(=O)=O | 0 | / | 3 | 1 | /
Cn1c(Cc2cccs2)nnc1SCC(=O)Nc1ccc2cn[nH]c2c1 | -2 | / | 0 | 3 | /
COc1ccccc1-c1nnc(SCC(=O)NCc2c(C)c(Cl)cc(C(C)C)c2O)o1 | -4 | 36 | 4 | 5 | 23*
O=C(CSc1nnc(-c2ccc3c(c2)OCO3)n1-c1ccccc1)c1ccccc1 | 1 | -4 | -61 | -3 | 16*
CCCCCn1ccc(=N)cc1 | 4 | -3 | 3 | -1 | 11*
O=C1COC(c2ccccc2)C2CCCCN12 (configuration not stated) | 6 | -8 | 6 | 4 | 16*
O=C(N/N=C/c1cc2c(cc1Br)OCO2)c1c[nH]c2ccccc12 | 1 | 19 | 5 | -1 | 15*
COc1ccc(Nc2ccc(Cl)nn2)cc1 | -3 | -2 | 6 | 5 | -2
Cc1onc(-c2c(F)cccc2Cl)c1-c1ncc(-c2ccc(Cl)cc2)o1 | -4 | / | 7 | 4 | /
Cc1ccc(NC(=O)CSc2ccccc2NC(=O)c2ccccc2Cl)cc1Cl | -1 | 19 | 6 | -3 | 11*
O=[N+]([O-])c1cccc(OCCCN2CCC(C(O)(c3ccccc3)c3ccccc3)CC2)c1 | 1 | / | -19 | 4 | /
O=C(Nc1ccc2c(c1)oc1ccccc12)c1cccnc1 | 0 | 1 | -7 | 0 | 17*
C=CCC[C@H](Cc1ccc(F)cc1)C(=O)OC[C@H](Cc1c[nH]c2ccccc12)NC(=O)[C@@H](CC=C)CC(=O)NCCO | 8 | 39 | -82 | 26* | -18
COc1ccc(C)cc1S(=O)(=O)N(CC(=O)Nc1cccc([N+](=O)[O-])c1)c1ccc(C)c(C)c1 | 5 | 37 | 8 | 3 | 33*
Brc1ccc(OCc2ccccc2)c(CNCc2ccncc2)c1 | -6 | 7 | -1 | 6 | 11*
COc1ccc(-c2nc(SCC(=O)Nc3cccc(S(N)(=O)=O)c3)n[nH]2)cc1 | -5 | -5 | -13 | -8 | 11*
O=Cc1ccc(/C=C2\c3ccccc3C(=O)N2c2ccccc2)o1 | -14 | / | 11 | -78 | /
Cc1ccc2cc3cc(C(=O)NCCCN4CC(C)CC(C)C4)oc3nc2c1 (configuration not stated) | -354 | -4 | 0 | i | -1
CCOC(=O)N1CCC(NC(=O)C2=C(C)C(=O)OC23CCC(C)CC3)CC1 (configuration not stated) | 1 | -5 | -5 | -5 | -4
COc1ccc(-c2cn[nH]c2-c2ccc(OC)cc2O)cc1 | -2 | -71 | -39 | 10 | /
Cc1c(C(=O)Nc2ccc(-n3cnnn3)cc2)oc2ccccc12 | -2 | -4 | 2 | -5 | 27*
O=C(N/N=C/c1cc2c(cc1Cl)OCO2)c1cc(-c2ccccc2)n[nH]1 | -1 | 2 | -5 | 0 | 32*
C[C@H]1/C=C/CC(=O)N[C@@H](c2ccc3ccccc3c2)[C@@H](C)/C=C/CC(=O)N[C@H]1c1ccc2ccccc2c1 | -1 | / | 11 | 3 | /
CCCCCCCC(=O)N[C@H]1CC[C@@]23CCCN2C(=O)CCC[C@H]3[C@H]1CCC | -4 | / | 4 | -4 | /
CC[C@@]1(c2ccccc2OC)C(=O)N(C(=O)OC)N1C(=O)OC | / | -6 | / | / | 1
